From PubChem BioAssay AID504569 (NMMLSC, 2011) come the findings set out here.

Structures are written as SMILES. Entries with a potency or affinity are not part of this list. Active and inactive are the calls of the source.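 How the source made its calls: active means activity score above a set limit, rewarding a half-maximal dose under 10 µM and fitted response height over 20%; inactive means the rest.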

This assay deals with ATP-dependent translocase ABCB1 (Homo sapiens) (UniProt P08183). As to the kind of experiment: ABCB1 efflux inhibitor potency, dose response, Jurkat-DNR cells, JC-1, flow cytometry, set 2 (AID 504569). As to conditions: JC-1 efflux; series mostly up to 50 µM.
ATP-dependent translocase ABCB1 (Homo sapiens), sequence (P08183 whole entry, looked up): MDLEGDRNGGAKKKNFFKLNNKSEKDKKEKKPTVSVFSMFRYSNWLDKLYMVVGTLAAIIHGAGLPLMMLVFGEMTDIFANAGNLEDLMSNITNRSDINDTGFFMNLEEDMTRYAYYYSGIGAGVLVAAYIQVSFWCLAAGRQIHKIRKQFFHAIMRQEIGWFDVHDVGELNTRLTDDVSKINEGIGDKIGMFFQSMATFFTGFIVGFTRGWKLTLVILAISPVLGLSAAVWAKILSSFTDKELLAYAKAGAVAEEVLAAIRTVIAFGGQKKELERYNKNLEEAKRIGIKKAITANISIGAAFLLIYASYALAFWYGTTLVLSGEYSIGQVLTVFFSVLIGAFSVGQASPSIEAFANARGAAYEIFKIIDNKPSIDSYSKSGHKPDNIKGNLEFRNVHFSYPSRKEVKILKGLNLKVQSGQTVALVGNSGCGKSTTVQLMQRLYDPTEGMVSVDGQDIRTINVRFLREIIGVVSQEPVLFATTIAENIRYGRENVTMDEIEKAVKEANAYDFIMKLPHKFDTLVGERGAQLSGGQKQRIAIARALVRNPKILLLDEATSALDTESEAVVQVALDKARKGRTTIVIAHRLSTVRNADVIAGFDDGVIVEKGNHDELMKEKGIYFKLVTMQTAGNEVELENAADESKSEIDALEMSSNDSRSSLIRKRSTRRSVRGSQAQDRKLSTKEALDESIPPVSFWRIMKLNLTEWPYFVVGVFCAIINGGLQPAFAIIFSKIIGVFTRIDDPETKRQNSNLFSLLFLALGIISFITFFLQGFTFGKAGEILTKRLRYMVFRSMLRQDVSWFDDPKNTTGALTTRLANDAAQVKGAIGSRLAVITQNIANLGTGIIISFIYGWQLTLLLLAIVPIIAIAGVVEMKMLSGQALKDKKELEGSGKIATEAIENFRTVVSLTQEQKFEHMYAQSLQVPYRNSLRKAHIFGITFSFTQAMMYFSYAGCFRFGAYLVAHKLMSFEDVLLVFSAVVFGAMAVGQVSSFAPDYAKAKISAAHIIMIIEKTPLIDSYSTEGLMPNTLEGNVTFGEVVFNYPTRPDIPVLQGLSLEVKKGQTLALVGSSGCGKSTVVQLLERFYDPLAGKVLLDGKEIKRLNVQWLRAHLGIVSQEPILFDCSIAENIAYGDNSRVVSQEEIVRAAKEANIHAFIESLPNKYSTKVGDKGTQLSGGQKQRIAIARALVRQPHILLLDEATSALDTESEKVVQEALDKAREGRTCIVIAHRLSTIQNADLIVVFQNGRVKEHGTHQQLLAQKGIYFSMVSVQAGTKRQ
With `CC(=O)N1CCN(c2c(C)c(C)nc3cc(-c4ccc(Cl)cc4)nn23)CC1`, the compound was called inactive. On to `O=S(=O)(c1ccccc1)N1CCN(c2cc(-c3ccccc3)nc3cc(-c4cccc(Cl)c4)nn23)CC1`, for which the outcome was inactive. For the compound `Cc1nc2cc(-c3cccs3)nn2c(N2CCN(C(=O)c3ccco3)CC2)c1C`, the outcome was inactive.
